Compounds without any hit were thinned out: in the full panel of roughly 83,000, 20% have a hit.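 Values shown are percent growth following 48 h exposure of cells in 96-well plates to a single concentration of compound; below 10 was considered active.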 Calls of active or inactive are those of the source.

The test system of one assay is OVCAR-8 ovarian. The experiment in a line: NCI-60 one-dose screen, 48 h (100 = growth as untreated, 0 = no growth, -100 = all killed). The following applies: 10 µM unless noted.
For `CC(C)(CO)N(CCO)CCO`, the growth is 110% (inactive).
On the same count and under the same terms, for `CCCCCCCCn1ccc2cc(NC(=O)Cn3cc(CN4CCCCCC4)nn3)ccc21` the value was 30% (inactive); for `COc1cc2cc(Oc3ccc(NC(=O)Nc4ccccc4)cc3)c(C)nc2cc1OCCN1CCCCC1`, 46.5% (inactive); for `CN1CCN(CCCOC(=O)c2c3c(n4ccccc24)C(=O)c2ncccc2C3=O)CC1`, 4.94% (active).
Turning to `Cc1ccc2[nH]c(-c3ccc(S(C)(=O)=O)cc3)c(/C=N/N=C(N)N)c2c1`, the growth is 58.4% (inactive).
Still for that read-out and setting: for `COc1ccc(C/C(C)=C(\c2ccc(O)cc2)c2ccc(OCCN3CCCC3)cc2)cc1` the value was 103% (inactive); for `CC1(C)C2CC=C(/C=N/NC(=O)C3CCC(=O)N3)C1C2` (stereo not given), 105% (inactive); for `COc1ccc2cc(-c3ccc(-c4ccc(C(=N)N)s4)s3)ccc2c1`, -32.6% (active).
Turning to `Cc1nc2sc(C(=O)Nc3ccccc3)c(N)c2cc1C(=O)/C=C/c1ccccc1`, the growth was -1.16% (active).
Regarding `O=C1/C(=C/c2ccc(C(F)(F)F)cc2)COc2ccc(O)cc21`, the growth is 76.4% (inactive).
Still for that read-out and setting: under `Cc1[nH]c(C(=O)Nc2ccc(C(N)=O)cc2NC(C)C)c(Cl)c1Cl` stands 92.4% (inactive).
Same read-out and setting: under `Oc1c(CN2CCCC2)cc(COCc2ccccc2)c2cccnc12` stands 9.92% (active); under `CCCCCCCC/C=C\CCCCCCCCOc1ccccc1CC(=O)NCC[N+]1(C)CCCCC1`, 60.5% (inactive).
The same measure, in the same setting: under `O=C1Nc2ccc(F)cc2/C1=C\c1nc(-c2ccccc2F)n2ccccc12` stands 80.6% (inactive); under `CN(C)Cc1ccc(C(=O)Nc2ccc3ncnc(Nc4ccc(Oc5cccc(F)c5)c(Cl)c4)c3c2)cc1`, 14.2% (inactive); under `CCNC(=O)Oc1ccc(/C(=C(/C)Cc2ccc(OC)cc2)c2ccc(OCCN3CCCC3)cc2)cc1`, 89.8% (inactive).
For `Cc1cscc(C)c1=S`, the growth was 83.3% (inactive).
The same measure, in the same setting: for `CC(=O)N/C(=C1/OC(C(O)C(O)C(O)CO)CN1C)[P+](c1ccccc1)(c1ccccc1)c1ccccc1` (stereo not given) the value was 102% (inactive); for `COC(=O)c1c2c(n3ccc(C)cc13)C(=O)c1ccccc1C2=O`, 60.2% (inactive).
With `COc1cc2nc(Nc3cccc(F)c3)nc(Nc3cc(C)[nH]n3)c2cc1OC`, the growth is -42.5% [20 µM] (active).
On the same count and under the same terms, under `CC1=CCC[C@@H]2C1(C)CC[C@H](C)[C@@]2(C)CC1=CC(=O)C(SC(C)(C)C)=CC1=O` (stereo not given in full) stands 91.8% (inactive).
For `O=C(/C=C/c1cccc(Cl)c1)c1cccc(OCCCCOc2cccc(C(=O)/C=C/c3cccc(Cl)c3)c2)c1`, the growth is 97.3% (inactive).
On to `CCCNc1nc2ccccc2c2c(=O)c3cccc(Cl)c3sc12`, for which the growth was 95.4% (inactive).
The same measure, in the same setting: under `COc1cccc(Nc2ccnc3[nH]c4ccc([N+](=O)[O-])cc4c23)c1` stands 32.2% (inactive); under `CCOC(=O)CSc1nc2sc3c(c2c(=O)n1-c1ccc([N+](=O)[O-])cc1)CCCCC3`, 58.4% (inactive).
On to `COc1cccc2c(N=NC(=O)c3ccc(S(N)(=O)=O)cc3)c(O)[nH]c12`, for which the growth is 102% (inactive).
The same measure, in the same setting: under `Clc1nccc2c(-c3csc(-c4c[nH]c5ccccc45)n3)c[nH]c12` stands 56.5% (inactive); under `COc1cc(/C=N/Nc2ccccc2F)cc(OC)c1OC`, 92% (inactive); under `COc1ccc2c(c1)c(-c1nc(-c3cn(C)c4ncccc34)cs1)cn2CCO`, 73% (inactive).
On the same count and under the same terms, under `CS(=O)(=O)Cc1cnc(C2OCCO2)s1` stands 104% (inactive); under `COc1ccc(Nc2ncc(C(N)=O)c(NCCCNC(=O)C3CCC3)n2)cc1`, 62.6% (inactive); under `N#C/C(=C\c1ccc(-c2ccc(Cl)cc2)o1)c1ccc(Cl)cc1`, 58.4% (inactive).
Regarding `COc1cc(C(=O)/C=C/c2c(-c3cccs3)nc3ccccn23)cc(OC)c1OC`, the growth is 9.84% (active).
Regarding `Fc1ccc(CNc2c3ccccc3nc3ccccc23)cc1`, the growth was 22.3% (inactive).
`COc1cc(Nc2c3ccc(Cl)cc3nc3ccc(OC)cc23)c2ncccc2c1`: the growth was 46.1% (inactive).
`COc1cc(C2Cc3ncccc3-c3[nH]c(=O)c4cccnc4c32)cc(OC)c1OC` (stereo not given): the growth was 17.3% (inactive).
The same measure, in the same setting: for `CCc1ccc(CCC(=O)Nc2ncc(Cc3ccc(Cl)cc3)s2)o1` the value was 31.3% (inactive); for `N#Cc1c(-c2ccccc2)nc2c(c(-c3ccccc3)nn2-c2ccccc2)c1-c1ccc(N2CCOCC2)cc1`, 99% (inactive); for `COc1ccc(NC(=O)c2ccc(C(=O)Nc3ccc(OC)cc3OC)cc2)c(OC)c1`, 44.5% (inactive).
`CCN=C1C=CC(=C(c2ccc(N(C)C)cc2)c2ccc(N(C)C)cc2)c2ccccc21`: the growth is -8.37% (active).

A further assay deals with OVCAR-5 ovarian. Described as above. The following applies: 10 µM unless noted.
On to `CC(C)(CO)N(CCO)CCO`, for which the growth was 93.1% (inactive).
Regarding `CCCCCCCCn1ccc2cc(NC(=O)Cn3cc(CN4CCCCCC4)nn3)ccc21`, the growth is 35.6% (inactive).
The same measure, in the same setting: for `COc1cc2cc(Oc3ccc(NC(=O)Nc4ccccc4)cc3)c(C)nc2cc1OCCN1CCCCC1` the value was 119% (inactive).
Still for that read-out and setting: for `CN1CCN(CCCOC(=O)c2c3c(n4ccccc24)C(=O)c2ncccc2C3=O)CC1` the value was -4.35% (active); for `Cc1ccc2[nH]c(-c3ccc(S(C)(=O)=O)cc3)c(/C=N/N=C(N)N)c2c1`, 101% (inactive); for `COc1ccc(C/C(C)=C(\c2ccc(O)cc2)c2ccc(OCCN3CCCC3)cc2)cc1`, 99.1% (inactive).
Still for that read-out and setting: for `CC1(C)C2CC=C(/C=N/NC(=O)C3CCC(=O)N3)C1C2` (stereo not given) the value was 107% (inactive); for `COc1ccc2cc(-c3ccc(-c4ccc(C(=N)N)s4)s3)ccc2c1`, -33% (active); for `Cc1nc2sc(C(=O)Nc3ccccc3)c(N)c2cc1C(=O)/C=C/c1ccccc1`, 16.6% (inactive).
As to `O=C1/C(=C/c2ccc(C(F)(F)F)cc2)COc2ccc(O)cc21`, the growth is 96.5% (inactive).
Still for that read-out and setting: under `Cc1[nH]c(C(=O)Nc2ccc(C(N)=O)cc2NC(C)C)c(Cl)c1Cl` stands 104% (inactive).
The same measure, in the same setting: for `Oc1c(CN2CCCC2)cc(COCc2ccccc2)c2cccnc12` the value was 43.1% (inactive); for `CCCCCCCC/C=C\CCCCCCCCOc1ccccc1CC(=O)NCC[N+]1(C)CCCCC1`, 66.2% (inactive); for `O=C1Nc2ccc(F)cc2/C1=C\c1nc(-c2ccccc2F)n2ccccc12`, 67.2% (inactive).
`CN(C)Cc1ccc(C(=O)Nc2ccc3ncnc(Nc4ccc(Oc5cccc(F)c5)c(Cl)c4)c3c2)cc1`: the growth is -28.7% (active).
`CCNC(=O)Oc1ccc(/C(=C(/C)Cc2ccc(OC)cc2)c2ccc(OCCN3CCCC3)cc2)cc1`: the growth is 83.8% (inactive).
On to `Cc1cscc(C)c1=S`, for which the growth is 67.5% (inactive).
The same measure, in the same setting: under `CC(=O)N/C(=C1/OC(C(O)C(O)C(O)CO)CN1C)[P+](c1ccccc1)(c1ccccc1)c1ccccc1` (stereo not given) stands 99.5% (inactive); under `COC(=O)c1c2c(n3ccc(C)cc13)C(=O)c1ccccc1C2=O`, 116% (inactive).
Same read-out and setting: for `COc1cc2nc(Nc3cccc(F)c3)nc(Nc3cc(C)[nH]n3)c2cc1OC` the value was -100% [20 µM] (active); for `CC1=CCC[C@@H]2C1(C)CC[C@H](C)[C@@]2(C)CC1=CC(=O)C(SC(C)(C)C)=CC1=O` (stereo not given in full), 68% (inactive); for `O=C(/C=C/c1cccc(Cl)c1)c1cccc(OCCCCOc2cccc(C(=O)/C=C/c3cccc(Cl)c3)c2)c1`, 109% (inactive).
As for `CCCNc1nc2ccccc2c2c(=O)c3cccc(Cl)c3sc12`, the growth was 96.5% (inactive).
The same measure, in the same setting: under `COc1cccc(Nc2ccnc3[nH]c4ccc([N+](=O)[O-])cc4c23)c1` stands 110% (inactive); under `CCOC(=O)CSc1nc2sc3c(c2c(=O)n1-c1ccc([N+](=O)[O-])cc1)CCCCC3`, 72.2% (inactive); under `COc1cccc2c(N=NC(=O)c3ccc(S(N)(=O)=O)cc3)c(O)[nH]c12`, 106% (inactive).
Same read-out and setting: for `Clc1nccc2c(-c3csc(-c4c[nH]c5ccccc45)n3)c[nH]c12` the value was 107% (inactive); for `COc1cc(/C=N/Nc2ccccc2F)cc(OC)c1OC`, 94.6% (inactive); for `COc1ccc2c(c1)c(-c1nc(-c3cn(C)c4ncccc34)cs1)cn2CCO`, 76% (inactive).
Same read-out and setting: for `CS(=O)(=O)Cc1cnc(C2OCCO2)s1` the value was 106% (inactive); for `COc1ccc(Nc2ncc(C(N)=O)c(NCCCNC(=O)C3CCC3)n2)cc1`, 109% (inactive).
In the case of `N#C/C(=C\c1ccc(-c2ccc(Cl)cc2)o1)c1ccc(Cl)cc1`, the growth is 68.1% (inactive).
`COc1cc(C(=O)/C=C/c2c(-c3cccs3)nc3ccccn23)cc(OC)c1OC`: the growth was 18.4% (inactive).
Still for that read-out and setting: for `Fc1ccc(CNc2c3ccccc3nc3ccccc23)cc1` the value was 38.5% (inactive); for `COc1cc(Nc2c3ccc(Cl)cc3nc3ccc(OC)cc23)c2ncccc2c1`, 70.2% (inactive); for `COc1cc(C2Cc3ncccc3-c3[nH]c(=O)c4cccnc4c32)cc(OC)c1OC` (stereo not given), 52.2% (inactive).
Same read-out and setting: for `CCc1ccc(CCC(=O)Nc2ncc(Cc3ccc(Cl)cc3)s2)o1` the value was 52.1% (inactive).
On the same count and under the same terms, for `N#Cc1c(-c2ccccc2)nc2c(c(-c3ccccc3)nn2-c2ccccc2)c1-c1ccc(N2CCOCC2)cc1` the value was 102% (inactive); for `COc1ccc(NC(=O)c2ccc(C(=O)Nc3ccc(OC)cc3OC)cc2)c(OC)c1`, 81.2% (inactive).
In the case of `CCN=C1C=CC(=C(c2ccc(N(C)C)cc2)c2ccc(N(C)C)cc2)c2ccccc21`, the growth was 4.09% (active).

The values are drawn from PubChem BioAssay (NCI).
